The nature of assay [1]: nuclear p53 accumulation, HPV+ cells – imaging, p53-positive nuclei imaging, 24 h, 48 h (AID 1508601). The note with it: 24/48 h.
The target in assay [2] is Cellular tumor antigen p53 (Homo sapiens) (UniProt P04637). Described as above. The following applies: 24/48 h, stronger effect = higher value.
Setting [3] is: measured here: cell number at 24 h, Library stock concentration: 10 mM.
[4] abbreviates: measured here: cell number at 48 h, Library stock concentration: 10 mM.
The mark [5] stands for this setting: Library stock concentration: 10 mM.
The mark [6] stands for this setting: measured here: p53 positive nuclei at 24 h, Library stock concentration: 10 mM.
[7] abbreviates: measured here: cell number at 24 h, Library stock concentration: 3.33 mM.
[8] abbreviates: measured here: cell number at 48 h, Library stock concentration: 3.33 mM.
Setting [9] is: Library stock concentration: 3.33 mM.
Where [10] appears, read: measured here: p53 positive nuclei at 24 h, Library stock concentration: 3.33 mM.
[11] abbreviates: measured here: cell number at 24 h, concentration not given here.
Setting [12] is: measured here: cell number at 48 h, concentration not given here.
Setting [13] is: measured here: p53 positive nuclei at 24 h, concentration not given here.
Where [14] appears, read: measured here: cell number at 24 h, Library stock concentration: 80 uM.
Where [15] appears, read: measured here: cell number at 24 h, Library stock concentration: 400 uM.
The mark [16] stands for this setting: measured here: cell number at 24 h, Library stock concentration: 2 mM.
[17] abbreviates: measured here: cell number at 48 h, Library stock concentration: 80 uM.
[18] abbreviates: measured here: cell number at 48 h, Library stock concentration: 400 uM.
The mark [19] stands for this setting: measured here: cell number at 48 h, Library stock concentration: 2 mM.
The mark [20] stands for this setting: Library stock concentration: 80 uM.
Where [21] appears, read: Library stock concentration: 400 uM.
Where [22] appears, read: Library stock concentration: 2 mM.
Setting [23] is: measured here: p53 positive nuclei at 24 h, Library stock concentration: 80 uM.
[24] abbreviates: measured here: p53 positive nuclei at 24 h, Library stock concentration: 400 uM.
Setting [25] is: measured here: p53 positive nuclei at 24 h, Library stock concentration: 2 mM.

Experimental findings from PubChem BioAssay AID1508601 (ICCB-Longwood Screening Facility, Harvard Medical School, 2020) are described below.

The structures appear in SMILES notation. About 85 (1%) of roughly 5,700 compounds were called active. The sample holds actives, similar compounds and a random draw of the others, so the mix is not that of the screen. No stated cut-off is given here; in the data, active means p53-positive nuclei above about 36% (passing the limit was not always enough); inactive means the rest.

Cellular tumor antigen p53 (Homo sapiens), sequence (P04637 whole entry, looked up): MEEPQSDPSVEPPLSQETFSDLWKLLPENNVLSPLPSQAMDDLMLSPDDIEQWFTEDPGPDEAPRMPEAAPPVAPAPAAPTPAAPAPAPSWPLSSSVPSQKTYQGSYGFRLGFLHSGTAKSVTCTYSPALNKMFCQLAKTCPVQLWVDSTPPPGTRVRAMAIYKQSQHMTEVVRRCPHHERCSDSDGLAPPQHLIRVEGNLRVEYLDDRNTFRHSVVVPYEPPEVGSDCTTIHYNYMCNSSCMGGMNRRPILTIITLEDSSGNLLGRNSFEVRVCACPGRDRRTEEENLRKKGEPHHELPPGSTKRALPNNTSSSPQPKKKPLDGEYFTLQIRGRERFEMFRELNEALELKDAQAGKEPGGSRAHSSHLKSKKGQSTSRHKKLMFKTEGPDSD

For the compound `COc1ccc(N2C(=O)C(=Cc3ccc([N+](=O)[O-])s3)SC2=S)cc1`, the nuclei count, normalised in assay [1] (measured here: cell number at 24 h, Library stock concentration: 500 nM) turned out to be 117%; in assay [1] (measured here: cell number at 24 h, Library stock concentration: 1.5 uM), 113%; in assay [1] (measured here: cell number at 24 h, Library stock concentration: 4.6 uM), 108%; in assay [1] (measured here: cell number at 24 h, Library stock concentration: 13.7 uM), 110%; in assay [1] (measured here: cell number at 24 h, Library stock concentration: 41 uM), 105%; in assay [1] (measured here: cell number at 24 h, Library stock concentration: 123 uM) it was 88.7%. Moreover, the nuclei count, normalised in assay [1] (measured here: cell number at 24 h, Library stock concentration: 370 uM) is 69.2%; in assay [1] (measured here: cell number at 24 h, Library stock concentration: 1.111 mM), 62.1%; in assay [1] (measured here: cell number at 24 h, Library stock concentration: 3.333 mM), 48.5%; in assay [1] (setting [3]) it was 37.6%; in assay [1] (measured here: cell number at 48 h, Library stock concentration: 500 nM), 110%; in assay [1] (measured here: cell number at 48 h, Library stock concentration: 1.5 uM), 106%. Further, the nuclei count, normalised in assay [1] (measured here: cell number at 48 h, Library stock concentration: 4.6 uM) was found to be 107%; in assay [1] (measured here: cell number at 48 h, Library stock concentration: 13.7 uM), 104%; in assay [1] (measured here: cell number at 48 h, Library stock concentration: 41 uM), 108%; in assay [1] (measured here: cell number at 48 h, Library stock concentration: 123 uM), 87.8%; in assay [1] (measured here: cell number at 48 h, Library stock concentration: 370 uM), 59.1%; in assay [1] (measured here: cell number at 48 h, Library stock concentration: 1.111 mM) it was 49.4%. For the same compound, the nuclei count, normalised is 31.9% in assay [1] (measured here: cell number at 48 h, Library stock concentration: 3.333 mM) and 24.4% in assay [1] (setting [4]). Besides, the p53-positive nuclei, normalised in assay [2] (Library stock concentration: 500 nM) was 0.221% (inactive); in assay [2] (Library stock concentration: 1.5 uM), 0.0846% (inactive); in assay [2] (Library stock concentration: 4.6 uM) it was 0.192% (inactive); in assay [2] (Library stock concentration: 13.7 uM), -0.0302% (inactive); in assay [2] (Library stock concentration: 41 uM), 0.353% (inactive); in assay [2] (Library stock concentration: 123 uM), 5.11% (inactive). For the same compound, the p53-positive nuclei, normalised in assay [2] (Library stock concentration: 370 uM) was 28.8% (inactive); in assay [2] (Library stock concentration: 1.111 mM) it was 38.4% (inactive); in assay [2] (Library stock concentration: 3.333 mM) it was 79.8% (active); in assay [2] (setting [5]), 117% (active); in assay [2] (measured here: p53 positive nuclei at 24 h, Library stock concentration: 500 nM), -0.0612%; in assay [2] (measured here: p53 positive nuclei at 24 h, Library stock concentration: 1.5 uM), 0.0572%. Besides, the p53-positive nuclei, normalised in assay [2] (measured here: p53 positive nuclei at 24 h, Library stock concentration: 4.6 uM) was 0.0046%; in assay [2] (measured here: p53 positive nuclei at 24 h, Library stock concentration: 13.7 uM), 0.00591%; in assay [2] (measured here: p53 positive nuclei at 24 h, Library stock concentration: 41 uM) it was 0.0741%; in assay [2] (measured here: p53 positive nuclei at 24 h, Library stock concentration: 123 uM), 5.3%; in assay [2] (measured here: p53 positive nuclei at 24 h, Library stock concentration: 370 uM) it was 28.7%; in assay [2] (measured here: p53 positive nuclei at 24 h, Library stock concentration: 1.111 mM), 41.6%. For the same compound, the p53-positive nuclei, normalised in assay [2] (measured here: p53 positive nuclei at 24 h, Library stock concentration: 3.333 mM) came to 85.9%; in assay [2] (setting [6]), 121%.
In the case of `O=C(O)c1ccc(C=C2SC(=S)N(c3cccc(C(F)(F)F)c3)C2=O)cc1`, the nuclei count, normalised came to 76.4% in assay [1] (setting [7]) and 78.4% in assay [1] (setting [8]). Also, the p53-positive nuclei, normalised in assay [2] (setting [9]) is -0.0579% (inactive); in assay [2] (setting [10]), -0.316%.
As to `C/C=C/C(=O)O[C@H](COCCCCCCCCCCCCCCCC)COP(=O)([O-])OCC[N+](C)(C)C`, the nuclei count, normalised is 91.3% in assay [1] (setting [11]) and 103% in assay [1] (setting [12]). Further, the figures for the p53-positive nuclei, normalised in assay [2] (concentration not given here) and in assay [2] (setting [13]) were -0.0567% (inactive) and 0.0947%, respectively.
Take `CCCCCCCCCCCCCCCCCC(=O)OCC`: the figures for the nuclei count, normalised in assay [1] (setting [11]) and in assay [1] (setting [12]) were 111% and 110%, respectively. The p53-positive nuclei, normalised in assay [2] (concentration not given here) was -0.0271% (inactive); in assay [2] (setting [13]), -0.00774%.
On to `N=c1ccn2c(n1)OC1C(O)C(CO)OC12` (stereo not drawn), for which the results for the nuclei count, normalised in assay [1] (setting [7]) and in assay [1] (setting [8]) were 61.4% and 51.8%, respectively. In addition, the p53-positive nuclei, normalised in assay [2] (setting [9]) was 0.1% (inactive); in assay [2] (setting [10]), -0.25%.
For `Nc1cccc(OCc2ccccc2)c1`, the nuclei count, normalised in assay [1] (measured here: cell number at 24 h, Library stock concentration: 46 uM) was 111%; in assay [1] (measured here: cell number at 24 h, Library stock concentration: 278 uM), 109%; in assay [1] (measured here: cell number at 24 h, Library stock concentration: 1.67 mM) it was 109%; in assay [1] (setting [3]), 99%; in assay [1] (measured here: cell number at 48 h, Library stock concentration: 46 uM) it was 106%; in assay [1] (measured here: cell number at 48 h, Library stock concentration: 278 uM), 111%. For the same compound, the nuclei count, normalised in assay [1] (measured here: cell number at 48 h, Library stock concentration: 1.67 mM) came out at 109%; in assay [1] (setting [4]), 103%. Also, the p53-positive nuclei, normalised in assay [2] (Library stock concentration: 46 uM) was -0.0623% (inactive); in assay [2] (Library stock concentration: 278 uM) it was -0.108% (inactive); in assay [2] (Library stock concentration: 1.67 mM), 0.151% (inactive); in assay [2] (setting [5]), 0.0982% (inactive); in assay [2] (measured here: p53 positive nuclei at 24 h, Library stock concentration: 46 uM), -0.0998%; in assay [2] (measured here: p53 positive nuclei at 24 h, Library stock concentration: 278 uM), -0.155%. Also, the p53-positive nuclei, normalised is 0.0148% in assay [2] (measured here: p53 positive nuclei at 24 h, Library stock concentration: 1.67 mM) and -0.152% in assay [2] (setting [6]).
In the case of `CN1CC[C@H](c2c(O)cc(O)c3c(=O)cc(-c4ccccc4Cl)oc23)C(O)C1` (stereo partly drawn), the nuclei count, normalised in assay [1] (setting [14]) came out at 104%; in assay [1] (setting [15]), 38.3%; in assay [1] (setting [16]), 28.8%; in assay [1] (setting [7]), 19.7%; in assay [1] (setting [3]), 27.3%; in assay [1] (setting [17]), 113%. Further, the nuclei count, normalised in assay [1] (setting [18]) was determined as 25.6%; in assay [1] (setting [19]) it was 21.8%; in assay [1] (setting [8]), 16%; in assay [1] (setting [4]) it was 20.2%. For the same compound, the p53-positive nuclei, normalised in assay [2] (setting [20]) was 0.113% (inactive); in assay [2] (setting [21]) it was 48.4% (inactive); in assay [2] (setting [22]), 4.92% (inactive); in assay [2] (setting [9]) it was 8.28% (inactive); in assay [2] (setting [5]), 4.03% (inactive); in assay [2] (setting [23]) it was -0.107%. Also, the p53-positive nuclei, normalised came out at 2.03% in assay [2] (setting [24]), 0.196% in assay [2] (setting [25]), 0.472% in assay [2] (setting [10]) and 0.419% in assay [2] (setting [6]).
For the compound `CN1CCC(c2c(O)cc(O)c3c(=O)cc(-c4ccccc4Cl)oc23)C1CO` (stereo not drawn), the nuclei count, normalised in assay [1] (setting [14]) stood at 103%; in assay [1] (setting [15]), 85.7%; in assay [1] (setting [16]) it was 35.8%; in assay [1] (setting [7]), 33.3%; in assay [1] (setting [3]), 24.1%; in assay [1] (setting [17]), 106%. The nuclei count, normalised in assay [1] (setting [18]) is 84.1%; in assay [1] (setting [19]) it was 23.2%; in assay [1] (setting [8]) it was 26.2%; in assay [1] (setting [4]) it was 17.3%. Moreover, the p53-positive nuclei, normalised in assay [2] (setting [20]) was 0.295% (inactive); in assay [2] (setting [21]), 16% (inactive); in assay [2] (setting [22]), 66% (active); in assay [2] (setting [9]), 49.6% (inactive); in assay [2] (setting [5]) it was 30.8% (inactive); in assay [2] (setting [23]), 0.32%. Besides, the p53-positive nuclei, normalised in assay [2] (setting [24]) stood at 6.89%; in assay [2] (setting [25]) it was 3.25%; in assay [2] (setting [10]) it was 3.39%; in assay [2] (setting [6]) it was 6.32%.
Take `CN1CCC(c2c(O)cc(O)c3c(=O)cc(-c4ccccc4Cl)oc23)C(O)C1` (stereo not drawn): the nuclei count, normalised in assay [1] (setting [14]) was found to be 79.6%; in assay [1] (setting [15]), 49.2%; in assay [1] (setting [16]), 29.8%; in assay [1] (setting [3]), 27.6%; in assay [1] (setting [17]) it was 57.1%; in assay [1] (setting [18]), 29.5%. Moreover, the results for the nuclei count, normalised in assay [1] (setting [19]) and in assay [1] (setting [4]) were 16% and 17.8%, respectively. The p53-positive nuclei, normalised in assay [2] (setting [20]) is 5.98% (inactive); in assay [2] (setting [21]), 41.3% (inactive); in assay [2] (setting [22]), 13.9% (inactive); in assay [2] (setting [5]), 7.27% (inactive); in assay [2] (setting [23]), 1.3%; in assay [2] (setting [24]), 7.22%. In addition, the p53-positive nuclei, normalised in assay [2] (setting [25]) stood at 0.675%; in assay [2] (setting [6]) it was 0.446%.
